MBD2 DNA inh = inhibitors of MBD2 binding to methylated DNA, primary screen, biochemical, TR-FRET, DNA-binding domain, human; Methyl-CpG-binding domain protein 2 (Homo sapiens), Q9UBB5; inhibition, % at 4.4 µM; 370,000 compounds, 0.31% hits; AID 686964, 2013; MBD2 binding to methylated oligonucleotide; in the data active means inhibition above about 13%
PLC-beta3 inh = human PLC-beta3 inhibitors, primary screen, biochemical, fluorescence | 1-phosphatidylinositol 4,5-bisphosphate phosphodiesterase beta-3 (Homo sapiens), Q01970 | Purified PLC-beta3, fluorogenic substrate | inhibition, % at 12.2 µM | 370,000 compounds, 0.18% hits; in the data active means inhibition above about 11%;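 further: 0% = median of compound wells on plate and 100% = full blocker control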
PLC-gamma1 inh = PLC-gamma1 enzyme inhibitors, primary screen, biochemical, fluorescence, purified enzyme; inhibition, % at 12.2 µM; 1-phosphatidylinositol 4,5-bisphosphate phosphodiesterase gamma-1 (Homo sapiens), P19174; 370,000 compounds, 0.84% hits; AID 720700, 2013; fluorogenic substrate
UHRF1 MBD2 ctr = UHRF1 methylated DNA binding inhibitors, primary screen, counter-screen for MBD2 inhibitor project, biochemical, TR-FRET, human UHRF1, single concentration; 370,000 compounds, 0.75% hits; AID 687016, 2013; UHRF1 binding to methylated oligo; inhibition, % at 4.4 µM; in the data active means inhibition above about 21%;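 further: UHRF1 SRA domain binding a hemimethylated CpG hairpin DNA probe; 0% = median of test compound wells and 100% = reference inhibitor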
Target sequence (Q96T88 whole entry, looked up, the tested form may be a part): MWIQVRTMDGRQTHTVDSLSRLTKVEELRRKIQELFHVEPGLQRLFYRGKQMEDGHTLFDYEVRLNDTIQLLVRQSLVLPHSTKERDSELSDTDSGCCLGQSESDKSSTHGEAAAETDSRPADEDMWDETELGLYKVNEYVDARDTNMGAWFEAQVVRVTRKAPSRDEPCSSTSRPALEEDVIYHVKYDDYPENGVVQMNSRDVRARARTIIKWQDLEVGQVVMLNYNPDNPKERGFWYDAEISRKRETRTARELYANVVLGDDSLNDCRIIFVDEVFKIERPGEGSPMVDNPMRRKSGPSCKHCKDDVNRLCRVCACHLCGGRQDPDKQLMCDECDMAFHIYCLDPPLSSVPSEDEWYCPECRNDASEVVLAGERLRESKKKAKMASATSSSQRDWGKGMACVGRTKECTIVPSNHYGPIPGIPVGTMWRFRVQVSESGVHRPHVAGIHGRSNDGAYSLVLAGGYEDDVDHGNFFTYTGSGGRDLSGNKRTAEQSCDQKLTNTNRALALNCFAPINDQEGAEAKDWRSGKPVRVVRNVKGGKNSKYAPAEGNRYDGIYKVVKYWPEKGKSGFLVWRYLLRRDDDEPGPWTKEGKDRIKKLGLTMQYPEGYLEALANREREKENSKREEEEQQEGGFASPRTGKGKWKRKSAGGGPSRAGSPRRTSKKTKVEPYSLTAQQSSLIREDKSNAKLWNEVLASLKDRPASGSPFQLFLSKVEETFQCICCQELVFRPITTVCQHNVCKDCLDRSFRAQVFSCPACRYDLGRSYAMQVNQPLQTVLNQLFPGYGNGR
LEDGF integ inh = blockers of LEDGF/p75-dependent integrase strand transfer – biochemical, TR-FRET, high throughput, primary screen; 370,000 compounds, 0.64% hits; HIV-1 integrase (with human LEDGF/p75); TR-FRET IN-LEDGF/p75 DNA integration, Eu/Cy5; AID 743269, 2014; inhibition, % at 3.7 µM;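 active means inhibition above the screen-wide mean plus 3 SD, cut at about 13% in these data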;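 further: signal is the Cy5 over europium emission ratio at 671 and 618 nm; 0% = plate median of compound wells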
PLCgamma1 ctr = PLC-gamma1 enzyme inhibitors, counter-screen for PLC-beta3 inhibitor project, biochemical, fluorescence; shares compounds with PLC-gamma1 inh; purified PLC-gamma1, fluorogenic substrate; inhibition, % at 12.3 µM; 3,300 compounds, 3.1% hits; AID 743258, 2014
PLCbeta3 conf = PLC-beta3 inhibitor confirmation, biochemical, fluorescence, purified enzyme; shares compounds with PLC-gamma1 inh; fluorogenic substrate fluorescence; inhibition, % at 12.3 µM; 3,300 compounds, 1% hits; AID 743261, 2014; in the data active means inhibition above about 11%
An asterisk follows results filed as active; . = not tested or not shown. Rows were chosen to be rich in hits. Some 2.3% of all compounds tested hit in one or more screens of this group. Unless noted, no stated cut-off is given here; in the data, active means inhibition above about 9.5%; inactive means the rest.

SMILES	MBD2 DNA inh	PLC-beta3 inh	PLC-gamma1 inh	UHRF1 MBD2 ctr	LEDGF integ inh	PLCgamma1 ctr	PLCbeta3 conf
O=C(Nc1ccc2c(c1)OCO2)c1cccc(S(=O)(=O)N2CCCC2)c1	-3	11*	6	5	4	-4	1
CC1CC1C(=O)OCC(=O)Nc1ccc(N=Nc2ccccc2)cc1 (centres undefined)	1	4	5	0	-1	.	.
CCOC(=O)N1CCN(C(=O)C[C@H]2C[C@@]3(C(=O)OC)C(=C[C@H](C4CCCC4)O[C@@H]3C)N(CCC3=CCCCC3)C2=O)CC1	4	2	0	1	-2	.	.
Cc1ccc2nc(C3CCN(C(=O)NCc4ccccc4)CC3)[nH]c2c1	7	3	10*	5	-7	1	-3
O=C(CCc1ccccc1)N1CCCC(Nc2ccc(F)cc2)C1 (centres undefined)	9	1	11*	23*	6	-1	2
O=C1c2ccccc2C(=O)N1Nc1ccccc1	4	0	-4	1	2	.	.
COc1ccc(CNC(=O)c2cc(S(=O)(=O)N3CCCCC3)ccc2Cl)cc1OC	-8	13*	1	-1	1	-4	3
CCOC(=O)C(NC(=O)c1ccccc1)(N1CCOCC1)C(F)(F)F (centres undefined)	2	4	10*	0	2	-3	-3
CCOc1ccc(CO/N=C/c2c(C)[nH]c(=O)[nH]c2=O)cc1	3	0	13*	5	5	-2	-2
O=C(Nc1ccc(Cl)c([N+](=O)[O-])c1)c1ccncc1	6	3	11*	6	1	-7	1
COc1ccc(-c2cc(NC(=O)Cc3c[nH]c4ccccc34)ccc2Nc2cccnc2)c(OC)c1	2	-5	0	-3	-3	.	.
Cc1ccc(OCc2nnc(SCC(=O)Nc3ccc(S(N)(=O)=O)cc3)n2-c2ccc(Cl)cc2)cc1	-1	2	6	0	1	.	.
O=C(CSc1nc(=O)n(CCN2CCOCC2)c2c1CCCC2)Nc1cccc([N+](=O)[O-])c1	5	19*	3	3	-1	-3	-2
COC(=O)[C@H](CC(C)C)N1Cc2nnn(CC3CCCCC3)c2-c2ccccc2S1(=O)=O	-2	4	0	-3	-1	.	.
COC(=O)[C@]1(CNC(C)=O)CC(=O)N(C)[C@@H]1c1ccccc1	0	2	0	1	0	.	.
CC(/C=C/c1ccc2c(c1)OCO2)=N/NC(=O)c1ccncc1	-3	-32	-21	-2	0	.	.
O=C1NC(=S)N/C1=C/c1cccnc1	-2	10	11*	-5	4	-2	-3
Cn1c(SCC(=O)c2c(N)n(C)c(=O)n(C)c2=O)nnc1-c1ccccc1	3	3	15*	2	1	-6	-1
O=C(NCCc1ccncc1)C(F)(F)F	7	-1	11*	8	2	-2	1
CCCCn1c(CCCNC(=O)c2ccco2)nc2ccccc21	2	4	12*	0	1	-6	-6
Cc1c(Br)c(=O)oc2c(Br)c(O)ccc12	2	-475	-335	3	3	.	.
C[C@@H]1ON(C)[C@H]2C[C@H]3c4[nH]c5c(-c6ccccc6F)cccc5c4CCN3C[C@@H]12	-2	-84	-58	-1	-6	.	.
C=CCN(Cc1ccc2c(c1)OCO2)C(C#CC1CC1)C(C)C (centres undefined)	1	0	1	0	-1	.	.
O=C(NCc1ccccn1)c1ccc(Cl)c(S(=O)(=O)N2CCCCCC2)c1	2	-9	9.9*	1	6	-10	-7
